The whole screen tested about 16,000 compounds, of which about 5,800 (36%) were called active. Roughly 23% stayed inconclusive and do not appear here. Calls follow the shape of the dose curve; as a rule, active = well fitted curve in the direction sought with a large enough effect; inconclusive = small, poorly fitted or top-dose-only effect, or effect the other way; inactive = no such curve, though single readings can be large or run the other way. Some of the results follow.
Target: Cytochrome P450 2C19 (Homo sapiens) (UniProt P33261)
Sequence (P33261 whole entry, looked up): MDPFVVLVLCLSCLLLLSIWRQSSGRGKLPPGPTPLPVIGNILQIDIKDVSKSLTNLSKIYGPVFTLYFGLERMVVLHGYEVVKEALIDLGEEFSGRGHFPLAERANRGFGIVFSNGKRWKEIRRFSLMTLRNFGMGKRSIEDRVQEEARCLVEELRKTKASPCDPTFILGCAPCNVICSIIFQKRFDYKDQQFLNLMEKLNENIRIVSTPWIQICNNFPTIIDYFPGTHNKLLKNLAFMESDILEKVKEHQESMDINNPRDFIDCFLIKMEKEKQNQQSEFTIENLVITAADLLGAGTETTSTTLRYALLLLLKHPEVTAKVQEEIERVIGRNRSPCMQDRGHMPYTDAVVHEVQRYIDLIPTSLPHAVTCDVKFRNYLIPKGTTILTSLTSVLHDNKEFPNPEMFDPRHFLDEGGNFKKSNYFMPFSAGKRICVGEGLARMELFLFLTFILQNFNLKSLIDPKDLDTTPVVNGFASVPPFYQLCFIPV
Assay: Cytochrome panel assay with activity outcomes
Conditions: recombinant CYP, pro-luciferin dealkylation, luminescence, p450-cyp2c19; series mostly up to 57.1 µM
% is scaled to controls: 0 for no effect and ±100 for the full control effect.

AC50, inactive:
Cc1ccc(Cl)c(Nc2ccccc2C(=O)O)c1Cl
CO[C@H]1[C@@H](OC(N)=O)[C@H](O)[C@@H](Oc2ccc3c(O)c(NC(=O)c4ccc(O)c(CC=C(C)C)c4)c(=O)oc3c2C)OC1(C)C
CCNc1ncc2nc(-c3ccc(Cl)cc3)c(=O)n(Cc3cccc(OC)c3)c2n1
O=C(NNS(=O)(=O)c1ccc(Cl)cc1)C1CCN(Cc2ccccc2)CC1
N#CCCn1c(=O)c(-c2cccc(C#N)c2)nc2cnc(Oc3ccccc3)nc21
O=c1c2ccccc2nc2n1CCc1c-2[nH]c2ccccc12
CCOC(=O)n1ccn(C)c1=S
O=c1nc2ccccc2c2n1CC(CN1CCN(c3cccc(Cl)c3)CC1)N2 (configuration not stated)
CC(=O)NS(=O)(=O)c1ccc(NC(=O)NC2CCCCC2)cc1
COc1ccc(/C=N/NC(=O)c2cc(-c3ccc(C)cc3C)nc3ccccc23)cc1COC(C)=O
CCN(CC)C(=O)N1CCN(C)CC1
CCOc1ccc(/C(O)=C2/C(=O)C(=O)N(CC3CCCO3)C2c2ccc(C)o2)cc1 (configuration not stated)
CN1CCN(c2ncc3nc(-c4cc(F)cc(F)c4)c(=O)n(CCC#N)c3n2)CC1
CC(CC(=O)O)CC(=O)Nc1ccc(S(N)(=O)=O)cc1 (configuration not stated)
Cc1c(-n2cc(C(=O)c3cc(Cl)ccc3O)cc(C#N)c2=O)c(=O)n(-c2ccccc2)n1C
O=S(=O)(c1ccccc1)N1CCC2(CCN(Cc3ccccc3)CC2)CC1
CC(=O)c1c(C)nc(-c2ccccc2)n1O
CN1CCc2c(c3c(n2C)CCN(C)[C@H]3c2ccccc2F)[C@@H]1c1ccccc1F
C=CC[C@H](N)C(=O)O
Cn1cccc1C(=O)N1CCC2(CC1)CCN(c1ccccc1)CC2
Cn1c([N+](=O)[O-])cnc1COC(N)=O
CCN(CC)CCC[C@H](C)Nc1c2ccc(Cl)cc2nc2ccc(OC)cc12
O=C1c2cccc3c(Cl)ccc(c23)C(=O)N1O
COC(=O)N1CCC[C@@]2(CCN(c3ncccn3)C2)C1
Cc1nc2cnc(N3CCNCC3)nc2n(Cc2cccs2)c1=O
Cc1c(NC(=O)NC(C)N2C(=O)C3C4C=CC(C4)C3C2=O)c(=O)n(-c2ccccc2)n1C (configuration not stated)
CCCS(=O)(=O)N1CCCC(C(=O)NCCCN2CCN(c3ccc(F)cc3)CC2)C1 (configuration not stated)
Cn1c(SCC(=O)NC2CC2)nnc1-c1cccc(NC(=O)c2ccccc2F)c1
O=C(c1cc(-c2ccco2)on1)N1CCOCC1
CC(C)c1cccc2nc3c(c([Si](C)(C)C)c12)Cn1c-3cccc1=O
COCCN1C(=O)C(=O)/C(=C(/O)c2cccc(OC)c2)C1c1ccco1 (configuration not stated)
CC(=O)O[C@]1(C(C)=O)CC[C@@H]2[C@@H]3C=C(C)C4=CC(=O)CC[C@@]4(C)[C@H]3CC[C@]21C
CCn1nccc1C(=O)Nc1nc2ccccc2n1CCN1CCCCC1
C[C@H](Oc1ccccc1)C(=O)N[C@@H]1C(=O)N2[C@@H]1SC(C)(C)[C@@H]2C(=O)O
CC1=NN(c2ccccc2)C(=O)/C1=C\c1c(C)[nH]n(-c2ccccc2)c1=O

AC50, active:
Cc1cccc(CNc2ncnc3ccc(-c4c(C)noc4C)cc23)c1 5.01 µM
CS(=O)(=O)N1CCN(c2c(Cl)cccc2[N+](=O)[O-])CC1 14.1 µM
O=S(=O)(NCc1cc(-c2ccccc2Cl)no1)c1ccc(Cl)cc1 0.0562 µM
CC(=O)Nc1ccc(S(=O)(=O)c2ccc(N)cc2)cc1 15.8 µM
CN(C)c1ccc(-c2nccc(NCc3cccs3)n2)cc1 15.8 µM
COc1ccc(O[C@H]2C=C[C@@H](c3ccccc3)O[C@@H]2CO/N=C(\C)CCN2CCCCc3nc(C)c(C)cc32)cc1 2.51 µM
CN(C)c1ncc2nc(CCc3ccccc3)c(=O)n(CCC#N)c2n1 10 µM
CC(C(=O)NC1CCCC1)N(C(=O)c1snc(C(N)=O)c1N)c1ccc2c(c1)OCCO2 (configuration not stated) 15.8 µM
CSc1nc(Oc2ccc(F)cc2)c2ccccc2n1 7.08 µM
CCC(C)C1NC(=S)N(C2CCCCC2)C1=O (configuration not stated) 2 µM
Cc1cccc(OCCSCc2nc3ccccc3[nH]2)c1 2.24 µM
Cc1ccc(C)c(Cn2c(C(=O)OC(C)C)cc3c2ccn3C)c1 1.78 µM
CCCC[C@@H]1C[C@H]1C(NC(=O)c1ccco1)c1ccc(Cl)cc1 (some centres not stated) 0.316 µM
CCSc1nnc(NC(=O)COc2ccc3ccccc3c2)s1 0.282 µM
Cc1nn(C)cc1C(C(=O)NC1CCCCC1)N(C(=O)Cc1cccs1)c1ccc(C(C)C)cc1 (configuration not stated) 7.94 µM
O=C(c1ccncc1)N1CCC2(CC1)CCN(c1ncccn1)CC2 2.51 µM
Cc1ccccc1-c1cncnc1Nc1ccc(F)cc1 5.01 µM
CCOC(=O)c1c(-c2ccccc2)nc2c(C)cccn12 15.8 µM
CSc1nc2cc(S(=O)(=O)N3CCCCC3)ccc2s1 1.26 µM
O=C(Nc1nnc(SCc2ccc(Cl)cc2)s1)c1ccco1 4.47 µM
CCCSc1nc(NCc2ccco2)c2c3c(sc2n1)COC(C)(C)C3 7.08 µM
COc1ccc(CNc2nc3ccccc3n2Cc2ccccc2)cc1OC 7.94 µM
CC(=O)/C(=C\c1ccccc1F)C(=O)c1ccccc1 2 µM
CCNc1ncc2nc(C)c(=O)n(Cc3cccc(OC)c3)c2n1 10 µM
Cn1c(=O)n(C)c2cc(/C=N/n3cnnc3)ccc21 17.8 µM
O=C1NC(c2cccc([N+](=O)[O-])c2)=CCN1c1ccccc1O 6.31 µM
Cn1c(SCC(=O)N/N=C/C=C\c2ccco2)nc2ccccc21 14.1 µM
Cc1cccc(NC(=O)CCS(=O)(=O)c2cccc3nsnc23)c1C 14.1 µM
O=C(CSc1ccc(Cl)cc1)Nc1cccc(NC(=O)c2ccco2)c1 2.51 µM
COC(=O)c1cccc(NC(=O)CCCOc2ccccc2)c1 2.24 µM
O=C(N/N=C/c1c(Nc2cccc(C(F)(F)F)c2)nc2ccccn2c1=O)c1ccccc1 7.08 µM
Cc1ccccc1NC(=O)CSc1nc(N2CCCCC2)nc(N2CCCCC2)n1 0.355 µM
O=C(NCc1ccc(Cl)cc1)c1ccc(Cl)cc1[N+](=O)[O-] 1.26 µM
C#C[C@@]1(O)CC[C@@H]2[C@@H]3CCC4=C(CCC(=O)C4)[C@H]3CC[C@]21C 0.0631 µM
C[C@@H](C(=O)NCc1ccccn1)[C@H]1C[C@]1(C)[C@H](NC(=O)OCc1ccccc1)c1ccccc1 2 µM
CC(C)(C)C1CCc2c(C(=O)N/N=C/c3cccs3)csc2C1 (configuration not stated) 6.31 µM
CCCCCOc1ccc(C(=O)NCC2(c3ccccc3)CCOCC2)cc1 7.94 µM

activity, negative = inhibition, inactive:
O=C(O)[C@@H]1[C@@H](C(=O)NCc2ccccn2)[C@@H]2C=C[C@@H]1O2 36% [at 11.4 µM]
CC(=O)OC[C@@H]1O[C@H](CCO/N=C(\C)CCN2CCc3nc(-c4ccccc4)c(-c4ccccc4)cc3C2)C=C[C@@H]1OC(C)=O -28.2% [at 11.4 µM]
Clc1ccc2c(NCCNc3ccnc4cc(Cl)ccc34)ccnc2c1 -22.5% [at 11.4 µM]
COc1cc(N=C(N)N=C(N)N)c2ncccc2c1 36.7% [at 11.4 µM]
Nc1ccc(C(=O)C[C@H](N)C(=O)O)cc1O -13.9% [at 11.4 µM]
CO[C@H]1COC(=O)C/C=C\[C@H](C)COC(=O)[C@@H](OCc2ccccc2)/C=C\[C@@H]1C -37% [at 11.4 µM]
Cc1cc2c(nc1C)CCCCN2C[C@H](C)O/N=C\[C@@H](C)[C@H](OCc1ccccc1)C(C)C -20.8% [at 11.4 µM]
O=S(=O)(O)c1cc(O)c2c(O)c(N=Nc3cccc4ccccc34)c(S(=O)(=O)O)cc2c1 -44.3% [at 11.4 µM]
COc1cc(CN2CCCCC2)cc2cc(C(=O)O)c(=O)oc12 21% [at 11.4 µM]
COC(=O)[C@@H]1O[C@@H](c2c(OC)c(OC)c(C)c(OC)c2OC)[C@H](C)[C@@H](O)[C@@H]1C -37.9% [at 11.4 µM]
CC1(C)[C@@H]2CC[C@]1(CC(=O)O)[C@H](Cl)C2 3.64% [at 11.4 µM]
O=c1ccnc(SCc2ccc(Cl)cc2)[nH]1 -32.7% [at 11.4 µM]
Cc1nnc(S(=O)(=O)c2ccc(N=Nc3c(N)nc(N)nc3N)cc2)s1 32.1% [at 11.4 µM]
CC(=O)N[C@H](Cc1ccc(O)cc1)C(=O)O -9.65% [at 11.4 µM]
O=C(O)C[C@H](S)C(=O)O 13.1% [at 11.4 µM]
